# The panel holds about 83,000 compounds, 20% with a hit somewhere; the sample as a whole holds those more often.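 Step 1: grow cells in 96-well plates. Step 2: add test compound at a single concentration. Step 3: incubate 48 h. Step 4: record percent growth.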 A number with no mark means an inactive call. Calls of active or inactive are those of the source. How the source made its calls: active means growth percent below 10; inactive means the rest.
# Tested on: HL-60(TB) leukemia
# Assay: NCI-60 one-dose screen, 48 h (100 = growth as untreated, 0 = no growth, -100 = all killed)
# Details: 10 µM unless noted
row,SMILES,growth
1,CC(Sc1nc2ccccc2c(=O)n1CCc1ccc(S(N)(=O)=O)cc1)C(=O)Nc1ccc(Cl)cc1 (stereo not given),86.2%
2,O=C(Nc1nc2ccccc2s1)Nc1ccc([N+](=O)[O-])cc1Cl,78.8%
3,Nc1ccc(S(=O)(=O)Nc2ccsc2-c2nc(-c3ccccc3)no2)cc1,35.1%
4,Cc1ccc(Cn2cc(COc3ccc4c5ccnc(C)c5n(CCCc5ccccc5)c4c3)nn2)cc1,77.6%
5,CCOC(=O)c1[nH]c(C)c(C(C)=O)c1C,102%
6,CCOC(=O)c1cc(C(=O)c2cc(OC)cc(OC)c2)n2ccccc12,-13.9% (active)
7,COCCOC(=O)C1=C(C)NC(=S)NC1c1ccc2c(c1)OCO2 (stereo not given),92.1%
8,CC(=O)Nc1c(Cl)cc2c(c1Cl)Cc1ccccc1-2,99.7%
9,O=C(C(=O)N1CCCC1)c1cn(CCCn2cc(C(=O)C(=O)N3CCCC3)c3cc(Br)ccc32)c2ccc(Br)cc12,86.5%
10,Cc1ccc(-c2nn(CC(=O)N3CCOCC3)c(N)c2C#N)cc1,103%
11,COc1ccc(OC)c(Nc2nc3nonc3nc2Nc2cccc(Br)c2)c1,-14.1% (active)
12,CC(C)[C@@]12C[C@@H](OC(=O)COC(=O)c3ccccc3)[C@@](C)(O1)[C@@H]1CC[C@@H](C)[C@H]1[C@@H]2OC(=O)/C=C/c1ccccc1,94.5%
13,COc1ccc2c(c1)nc(N)c1c3cc(C)c(C)cc3cn21,79.6%
14,OC(CBr)c1ccnc2ccccc12 (stereo not given),100%
15,CCCCCCCCCCCCNC(=O)[C@H]1CSC(c2cc3ccccc3s2)N1 (stereo not given in full),-33.3% (active)
16,O=C(Nc1ccc(-c2nc3ccc(NC(=O)c4ccc(Cl)cc4)cc3[nH]2)cc1)c1ccc(Cl)cc1,-45.9% (active)
17,CSc1nc(-c2cc3ccccc3o2)cc(-c2ccc(Cl)cc2)c1C#N,126%
18,COc1cc(OC)c(/C=C/c2cc[n+](C)c3ccccc23)c(OC)c1,-25.6% (active)
19,OCc1cnccc1NCCCOc1ccccc1,89.4%
20,C#C[C@]1(O)CC[C@H]2[C@@H]3CC=C4c5sc(-c6cccc(C)c6)nc5CC[C@]4(C)[C@H]3CC[C@@]21C,71.8%

row,SMILES,growth
1,CN1CCN(Cc2ccc(NC(=O)c3cncc(C#Cc4cncc5[nH]ncc45)c3)cc2C(F)(F)F)CC1,-28.9% (active)
2,C=C1C(=O)O[C@H]2[C@H]1CC/C(CNC(=O)/C=C/c1ccc(Cl)cc1Cl)=C\CC[C@@]1(C)O[C@@H]21,-27.4% (active)
3,CSc1nc2ccc(C)cc2cc1/C=N/O,91.6%
4,CCOc1cccc(/C=N/NC(=O)Cc2ccc(Nc3ccnc(C(F)(F)F)c3)cc2)c1O,73.1%
5,COc1cc(-c2cc(/C=C3\C(=O)Nc4ccccc43)[nH]n2)cc(OC)c1OC,-12.1% (active)
6,CCCCCCCC/C=C\CCCCCCCC(=O)Oc1cccc2cccnc12,83.9%
7,COc1cccc(-c2cc(-c3cccc(Cl)c3)c(C#N)c(=O)[nH]2)c1,36.2%
8,O=c1[nH]c(-c2ccccc2)nc(CN2CCCCC2)c1O,84.4%
9,N=C1S/C(=C/c2ccc(-c3ccc4c(c3)C(=O)NC4=O)o2)C(=O)N1c1ccc(Br)cc1,50.5%
10,Cc1csc(-c2ccc3c(c2)COC3(CCCN(C)C)c2ccc(F)cc2)c1 (stereo not given),-47.9% (active)
11,N#Cc1c2c([nH]c(=O)c1C(N)=O)CCCCC2,104%
12,CN(C)c1ccc(CNC(C(=O)c2ccccc2)c2ccccc2)cc1 (stereo not given),97.1%
13,FC(F)(F)c1cc(Nc2ccc3c(OCCCN4CCOCC4)cccc3n2)ccc1Cl,63.3%
14,O=C(CC(=O)c1cccc(Cl)c1)c1cccc(Cl)c1,4.17% (active)
15,COc1cc2c(cc1O)CC[C@@H]1[C@@H]2CC[C@]2(C)[C@@H](NCCN(C)C)CC[C@@H]12,-67.7% (active)
16,COc1ccc(C2NC(=O)C(C#N)c3c2sc2c(F)cccc32)c(OC)c1 (stereo not given),56.9%
17,CCCCCCCCCCCCCCCCC(=O)O,101%
18,COc1ccc2c(c1)CC[C@@H]1[C@@H]2CC[C@]2(C)C3C(=CC(COC(C)=O)C4C(=O)N(c5ccc(Cl)cc5)C(=O)C43)C[C@@H]12 (stereo not given in full),88.4%
19,CCN1CCN(CCOc2ccc(CNc3ccc4nc(CCC5CCCCC5)[nH]c4c3)cc2)CC1,-12.7% (active)
20,Cc1[nH]nc2ccc3nc(-c4ccc5[nH]ncc5c4)c4c(c3c12)CCCC4,-15.5% (active)

# From PubChem BioAssay (NCI)
